Source: PubChem BioAssay AID1159580 (chemical genetic matrix, 2015)
About 2,000 (36%) of roughly 5,500 compounds were called active. Roughly 18% stayed inconclusive and do not appear here. Cut-off read from the data, not from the text of the source: active = normalized growth mostly below about 0.91 (no sharp cut-off); inconclusive = no clear call, values can overlap the other calls; inactive = mostly above about 0.92. The list shows a part of the results.

Experiment: chemical genetic growth profiling, strain panel (AID 1159580);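 note: tested at 20 µM; growth read once vehicle control cultures reached saturation at 30 °C; 1 = growth at the plate median or of vehicle wells; lower values mean less growth of the strain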
Conditions: growth OD

Measured: normalized growth

CC(=O)OCC(CCn1cnc2cnc(N)nc21)COC(C)=O
inactive: S. cerevisiae deletion strains, locus YJR075W, strain HOC1, active compounds read low 0.991 | S. cerevisiae deletion strains, locus YKL009W, strain mrt4, active compounds read low 0.973 | S. cerevisiae deletion strains, locus YKL068W, active compounds read low 0.977 | S. cerevisiae deletion strains, locus YKL085W, strain MDH1 (second series), active compounds read low 0.971 | S. cerevisiae deletion strains, locus YKL085W, strain MDH1, active compounds read low 0.971 | S. cerevisiae deletion strains, locus YKL160W, strain elf1, active compounds read low 0.981 | S. cerevisiae deletion strains, locus YKL190W, strain CNB1, active compounds read low 0.989 | S. cerevisiae deletion strains, locus YKR001C, strain vps1, active compounds read low 0.986 | S. cerevisiae deletion strains, locus YKR026C, strain gcn3, active compounds read low 0.991 | S. cerevisiae deletion strains, locus YKR091W, strain srl3, active compounds read low 0.989 | S. cerevisiae deletion strains, locus YLL001W, strain dnm1, active compounds read low 0.986 | S. cerevisiae deletion strains, locus YLL026W, active compounds read low 0.987 | S. cerevisiae deletion strains, locus YLL041C, strain sdh2, active compounds read low 0.99 | S. cerevisiae deletion strains, locus YLR027C, strain aat2, active compounds read low 0.97 | S. cerevisiae deletion strains, locus YLR039C, strain RIC1, active compounds read low 0.955 | S. cerevisiae deletion strains, locus YLR058C, strain SHM2, active compounds read low 0.977 | S. cerevisiae deletion strains, locus YLR102C, strain apc9, active compounds read low 0.963 | S. cerevisiae deletion strains, locus YLR113W, strain HOG1, active compounds read low 0.966 | S. cerevisiae deletion strains, locus YLR221C, strain rsa3, active compounds read low 1 | S. cerevisiae deletion strains, locus YLR258W, strain gsy2, active compounds read low 0.992 | S. cerevisiae deletion strains, locus YLR262C, strain YPT6 (second series), active compounds read low 0.985 | S. cerevisiae deletion strains, locus YLR262C, strain YPT6, active compounds read low 0.96 | S. cerevisiae deletion strains, locus YLR268W, strain sec22, active compounds read low 0.964 | S. cerevisiae deletion strains, locus YLR320W, strain mms22, active compounds read low 1.01 | S. cerevisiae deletion strains, locus YLR330W, strain CHS5, active compounds read low 0.986 | S. cerevisiae deletion strains, locus YLR342W, strain FKS1 (second series), active compounds read low 1.03 | S. cerevisiae deletion strains, locus YLR342W, strain FKS1, active compounds read low 0.989 | S. cerevisiae deletion strains, locus YLR357W, strain rsc2, active compounds read low 0.969 | S. cerevisiae deletion strains, locus YLR370C, strain arc18, active compounds read low 0.994 | S. cerevisiae deletion strains, locus YLR371W, strain rom2, active compounds read low 0.955 | S. cerevisiae deletion strains, locus YLR384C, strain iki3, active compounds read low 0.974 | S. cerevisiae deletion strains, locus YLR418C, strain cdc73, active compounds read low 0.982 | S. cerevisiae deletion strains, locus YML016C, strain PPZ1, active compounds read low 0.981 | S. cerevisiae deletion strains, locus YML032C, strain rad52, active compounds read low 0.975 | S. cerevisiae deletion strains, locus YML120C, strain ndi1, active compounds read low 0.989 | S. cerevisiae deletion strains, locus YML124C, strain tub3, active compounds read low 0.973 | S. cerevisiae deletion strains, locus YMR058W, strain fet3, active compounds read low 0.988 | S. cerevisiae deletion strains, locus YMR078C, strain ctf18, active compounds read low 0.972 | S. cerevisiae deletion strains, locus YMR125W, strain sto1, active compounds read low 0.986 | S. cerevisiae deletion strains, locus YMR129W, active compounds read low 0.986 | S. cerevisiae deletion strains, locus YMR205C, strain PFK2, active compounds read low 0.992 | S. cerevisiae deletion strains, locus YMR223W, strain ubp8, active compounds read low 0.988 | S. cerevisiae deletion strains, locus YMR231W, strain pep5, active compounds read low 0.986 | S. cerevisiae deletion strains, locus YMR263W, strain SAP30, active compounds read low 0.993 | S. cerevisiae deletion strains, locus YMR307W, strain GAS1, active compounds read low 0.957 | S. cerevisiae deletion strains, locus YNL067W, strain RPL9B, active compounds read low 1 | S. cerevisiae deletion strains, locus YNL071W, strain lat1, active compounds read low 0.995 | S. cerevisiae deletion strains, locus YNL128W, strain TEP1, active compounds read low 0.992 | S. cerevisiae deletion strains, locus YNL153C, strain GIM3, active compounds read low 0.996 | S. cerevisiae deletion strains, locus YNL183C, strain NPR1, active compounds read low 0.959 | S. cerevisiae deletion strains, locus YNL209W, strain ssb2, active compounds read low 0.994 | S. cerevisiae deletion strains, locus YNL233W, strain BNI4, active compounds read low 0.99 | S. cerevisiae deletion strains, locus YNL248C, strain rpa49, active compounds read low 0.991 | S. cerevisiae deletion strains, locus YNL250W, strain rad50, active compounds read low 0.971 | S. cerevisiae deletion strains, locus YNL271C, strain bni1, active compounds read low 0.956 | S. cerevisiae deletion strains, locus YNL298W, strain CLA4, active compounds read low 0.946 | S. cerevisiae deletion strains, locus YNL307C, strain MCK1, active compounds read low 0.99 | S. cerevisiae deletion strains, locus YNL322C, strain KRE1 (second series), active compounds read low 0.995 | S. cerevisiae deletion strains, locus YNL322C, strain KRE1, active compounds read low 0.99 | S. cerevisiae deletion strains, locus YNR049C, strain mso1, active compounds read low 0.983 | S. cerevisiae deletion strains, locus YNR052C, strain pop2, active compounds read low 0.967 | S. cerevisiae deletion strains, locus YOL006C, strain TOP1, active compounds read low 0.955 | S. cerevisiae deletion strains, locus YOL012C, strain htz1 0.703 | S. cerevisiae deletion strains, locus YOL147C, strain pex11, active compounds read low 0.969 | S. cerevisiae deletion strains, locus YOR001W, strain rrp6, active compounds read low 0.974 | S. cerevisiae deletion strains, locus YOR061W, strain CKA2, active compounds read low 0.966 | S. cerevisiae deletion strains, locus YOR069W, strain VPS5, active compounds read low 0.982 | S. cerevisiae deletion strains, locus YOR070C, strain gyp1, active compounds read low 0.996 | S. cerevisiae deletion strains, locus YOR080W, strain dia2, active compounds read low 0.975 | S. cerevisiae deletion strains, locus YOR083W, strain WHI5, active compounds read low 0.987 | S. cerevisiae deletion strains, locus YOR106W, strain vam3, active compounds read low 0.982 | S. cerevisiae deletion strains, locus YOR136W, strain idh2, active compounds read low 0.959 | S. cerevisiae deletion strains, locus YOR144C, strain elg1, active compounds read low 0.958 | S. cerevisiae deletion strains, locus YOR184W, strain ser1, active compounds read low 0.966 | S. cerevisiae deletion strains, locus YOR231W, strain MKK1, active compounds read low 0.991 | S. cerevisiae deletion strains, locus YOR265W, strain rbl2, active compounds read low 0.98 | S. cerevisiae deletion strains, locus YOR270C, strain vph1, active compounds read low 1 | S. cerevisiae deletion strains, locus YOR290C, strain snf2, active compounds read low 1.01 | S. cerevisiae deletion strains, locus YOR316C, strain cot1, active compounds read low 0.958 | S. cerevisiae deletion strains, locus YPL051W, strain arl3, active compounds read low 0.984 | S. cerevisiae deletion strains, locus YPL055C, strain LGE1, active compounds read low 0.992 | S. cerevisiae deletion strains, locus YPL078C, strain atp4, active compounds read low 0.976 | S. cerevisiae deletion strains, locus YPL106C, strain sse1, active compounds read low 0.973 | S. cerevisiae deletion strains, locus YPL240C, strain hsp82, active compounds read low 0.973 | S. cerevisiae deletion strains, locus YPL241C, strain CIN2, active compounds read low 0.993 | S. cerevisiae deletion strains, locus YPL256C, strain CLN2, active compounds read low 0.958 | S. cerevisiae deletion strains, locus YPR119W, strain clb2, active compounds read low 0.974 | S. cerevisiae deletion strains, locus YPR141C, strain kar3, active compounds read low 0.943 | S. cerevisiae deletion strains, locus YPR163C, strain tif3, active compounds read low 0.966 | S. cerevisiae deletion strains, locus YPR167C, strain met16, active compounds read low 0.962 | S. cerevisiae deletion strains, strain wtn01, active compounds read low 0.965 | S. cerevisiae strains, strain wild type, active compounds read low 0.994
